In PubChem BioAssay AID540326 (Broad Institute, 2011):
The list shows a part of the results. Active and inactive are the calls of the source.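 Rule for the calls: active = quenching, a falling signal, with AC50 below a set limit tied to the top valid dose (actives reach about 32 µM in these data); inconclusive = no clear call, values can overlap the other calls; inactive = rising signal, and the rest.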

Assay: compounds quenching DiI signal without cells – biochemical, cherry-pick samples, plate reader fluorescence, artefact control for SR-BI HDL uptake inhibitor project, dose response (AID 540326)
Conditions: cell-free DiI-HDL fluorescence quenching, 30 min; series mostly up to 35 µM

Cc1cc(NC(=O)Nc2ccccc2)n(-c2ccccc2)n1
AC50: inactive

CCCC(=O)N1c2ccc(-c3csc(N)n3)cc2CC1C (centres undefined)
AC50: inactive

CCCCC(=O)Nc1nc(C)c(-c2csc(Nc3ccc(Cl)cc3)n2)s1
AC50: 1930 nM (active)

CCOc1ccc(OCCSc2nc3ccccc3n2CC(=O)O)cc1
AC50: inactive

C=CCCC(=O)Nc1nc(C)c(-c2csc(Nc3ccc(Cl)cc3)n2)s1
AC50: 2190 nM (active)

CCOC(=O)c1[nH]c2c(c1-c1ccccc1)C(=O)CC(c1ccc(Cl)cc1)C2 (centres undefined)
AC50: inactive

COC(=O)C1=CN(c2ccc(F)c(F)c2)C=C(C(=O)OC)C1c1ccc([N+](=O)[O-])cc1
AC50: inactive

CCCOC1CCCN(C(=O)c2cc(COc3cncc(Cl)c3)on2)C1 (centres undefined)
AC50: inactive

CC(C)OCCCNC(=O)c1ccc(C2SCC(=O)N2Cc2ccco2)cc1 (centres undefined)
AC50: inactive

O=C(Nc1ccc(-c2csc(Nc3cccc(C(F)(F)F)c3)n2)cc1)c1cccc(C(F)(F)F)c1
AC50: 435 nM (active)

CCCC(=O)Nc1ccc(Cl)c(NC(=O)c2ccc(Br)o2)c1
AC50: inactive

Cc1cccc(N2CCN(C(=O)CN(C)S(=O)(=O)c3ccc4c(c3)CCC(=O)N4)CC2)c1C
AC50: inactive

O=c1cc(N2CCCCC2)c(-c2ccccc2)nn1Cc1cccc(F)c1
AC50: inactive

O=C(NC1CC2CCCC(C1)N2C(=O)N1CCCCC1)C1CCCCC1 (centres undefined)
AC50: inactive

COc1cccc(N(CC(=O)NC2CCCC2)C(=O)Cn2nnc(-c3ccc(C)cc3)n2)c1
AC50: inactive

CCCOC(=O)c1[nH]c2c(c1C)C(=O)CC(c1cc(OC)c(OC)c(OC)c1)C2 (centres undefined)
AC50: inactive

O=C(Nc1cccc(NC(=O)N2CCN(c3ccccc3)CC2)c1)N1CCN(c2ccccc2)CC1
AC50: inactive

CCOc1ccc(NC(=O)CN2CCN(CC(=O)Nc3ccc(OC)cc3)CC2)cc1
AC50: inactive

O=C(Nc1cccc(NC(=O)c2ccccc2[N+](=O)[O-])c1)c1ccccc1Cl
AC50: inactive
